An excerpt weighted towards active compounds, which were near 8.9% of everything screened.
ALDH1A1 block = inhibitors of human aldehyde dehydrogenase 1A1. P00352. Purified ALDH1A1, NADH fluorescence, propionaldehyde substrate. Potency, µM (top dose mostly 75.3 µM), without a hit: top-dose activity, negative = inhibition, most hits filed as inhibitors. hit rate 7.3% among 220,000. AID 1030; active = well fitted inhibition curve with a large enough effect, not every such curve was filed as active; inconclusive = small, poorly fitted or top-dose-only effect, or another doubt; inactive = no such curve, though single readings can be large or run the other way;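 note: potency is the fitted concentration of half-maximal effect; plate controls were no enzyme wells and a reference inhibitor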
12-hLO inh = 12-hLO (ALOX12) enzyme inhibition | AID 1452 | Potency, µM (highest dose often 57.1 µM), inactives show top-dose activity change, negative = inhibition, usual class: inhibitors | P18054 | purified 12-hLO, xylenol orange hydroperoxide absorbance | hit rate 0.12% among 150,000; note: potency is the fitted concentration of half-maximal effect; nearly all actives have a fitted effect of over 55% in size
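Hydroperoxide formation by human 12-lipoxygenase from 40 uM arachidonic acid was followed colorimetrically via ferric-xylenol orange complex, using the 573/405 nm absorbance ratio. Enzyme concentration was 150 nM, with 30 min reaction at room temperature.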
HPGD inh = HPGD (human) dehydrogenase inhibition | Potency, µM, for inactives: at the top dose activity change, negative = inhibition, usual class: inhibitors | hit rate 4.3% among 150,000 | purified HPGD, NADH fluorescence kinetic, PGE2 substrate; active = well fitted inhibition curve with a large enough effect, not every such curve was filed as active; inconclusive = small, poorly fitted or top-dose-only effect, or another doubt; inactive = no such curve, though single readings can be large or run the other way; note: potency is the fitted concentration of half-maximal effect
Target sequence (P15428 whole entry, looked up): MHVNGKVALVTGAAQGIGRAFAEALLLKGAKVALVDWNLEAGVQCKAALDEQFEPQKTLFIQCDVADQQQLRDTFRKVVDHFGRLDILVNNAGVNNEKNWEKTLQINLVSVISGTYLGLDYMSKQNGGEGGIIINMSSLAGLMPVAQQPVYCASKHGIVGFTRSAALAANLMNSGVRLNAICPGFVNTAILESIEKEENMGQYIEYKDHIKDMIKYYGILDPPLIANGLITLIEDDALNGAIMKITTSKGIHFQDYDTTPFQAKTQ
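NADH formation kinetics: reaction with 30 uM PGE2 and 1 mM NAD+ (final), 20 nM enzyme, Tris-HCl pH 8 with Tween 20, after 15 min compound preincubation at room temperature. Fluorescence change, last versus first of five reads.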
NPSR antag = blocks cAMP signaling of the human neuropeptide S receptor | Q6W5P4 | CHO-NPSR cells, cAMP TR-FRET, antagonist mode | Potency, µM (series often up to 38.3 µM), for inactives: at the highest dose activity change, negative = inhibition, hits mostly inhibitors | hit rate 1% among 220,000 | AID 1461; note: potency is the fitted concentration of half-maximal effect; nearly all actives have a fitted effect of over 50% in size
Target sequence (Q6W5P4 whole entry, looked up): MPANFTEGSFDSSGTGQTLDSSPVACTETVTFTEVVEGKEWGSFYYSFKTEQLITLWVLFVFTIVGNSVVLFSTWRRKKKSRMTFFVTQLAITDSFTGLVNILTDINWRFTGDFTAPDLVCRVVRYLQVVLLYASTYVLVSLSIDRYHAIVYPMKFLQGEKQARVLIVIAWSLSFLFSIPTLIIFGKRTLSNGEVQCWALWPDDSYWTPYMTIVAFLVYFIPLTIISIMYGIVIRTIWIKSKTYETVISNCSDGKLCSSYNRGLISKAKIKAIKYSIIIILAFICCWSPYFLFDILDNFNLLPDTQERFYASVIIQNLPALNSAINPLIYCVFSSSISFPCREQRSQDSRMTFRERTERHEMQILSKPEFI
IMPase cell inh = membrane-permeable compound that blocks inositol monophosphatase. 120,000 tested, under 10 active. CHO-M1 cells, IP1 accumulation, HTRF TR-FRET ratio. P97697. inhibition (IP1 accumulation), % at 46.1 µM; active = well fitted curve in the direction sought with a large enough effect in the signal ratio, not every such curve was filed as active; inconclusive = small, poorly fitted or top-dose-only effect, or a change in a side signal; inactive = no such curve, though single readings can be large or run the other way; the % refers to the signal ratio;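 note: cells stimulated with carbachol in lithium chloride buffer; plate controls were DMSO basal wells for no effect and reference inhibitor wells for full effect; higher means more IMPase inhibition seen as more IP1 and lower FRET ratio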
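Cellular IMPase inhibition is scored as a rise in cytosolic IP1, detected by competitive TR-FRET between d2-labelled IP1 and a europium anti-IP1 antibody. M1-expressing CHO cells were stimulated with carbachol for 30 min at 37C, with lithium (50 mM LiCl) present in the buffer.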
IMPase Li inh = cell-permeable IMPase inhibitors with lithium potentiation; Potency, µM (doses to about 59.4 µM), for inactives: at the top dose activity, negative = IMPase inhibition, most hits filed as inhibitors; AID 1457; hit rate 0.35% among 210,000; CHO-M1 cells, IP1 TR-FRET (IP-One), carbachol + lithium;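 note: IP1 builds up when IMPase is blocked and the TR-FRET signal falls; potency is the fitted concentration of half-maximal effect; plate controls were basal vehicle for no effect and high inhibitor control for full effect; nearly all actives have a fitted effect of over 50% in size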
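Test compounds were applied to CHO-M1 cells previously cultured for 16–30 h at 2000 per well. A small lithium amount accompanied them; after 30 min at 37C, IP1 was quantified by TR-FRET.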
* = called active by the depositor; ? = inconclusive; nt = no result given; ! = not active in a repeat; [ ] = remark or other dose. Unless noted, calls come from the whole dose curve; as a rule, active = well fitted curve in the direction sought with a large enough effect; inconclusive = small, poorly fitted or top-dose-only effect, or another doubt; inactive = no such curve, though single readings can be large; an effect the other way counts as inactive or inconclusive. Unless noted, % is set by controls: 0 for no effect and ±100 for the full control effect.

SMILES	ALDH1A1 block	12-hLO inh	HPGD inh	NPSR antag	IMPase cell inh	IMPase Li inh
Cn1nc(C(=O)NC2CCCCC2)c2ccccc2c1=O	?	6%	-9%	-8%[46.1 µM]	0	-6%[38.3 µM]
COc1ccc(OC(=O)c2ccc3nsnc3c2)cc1	-11%	-7%	-24%	-7%[46.1 µM]	-2	-16%[38.3 µM]
CCOC(=O)COc1ccccc1/C=C\[N+](=O)[O-]	4.5µM*	-15%	16µM*	7.9µM*	16	21%
CC1CN(C2CCCCC2)c2nc3c(c(=O)[nH]c(=O)n3C)n2C1 (stereo unspecified)	-8%	0%	-12%	-17%[46.1 µM]	10	25%[38.3 µM]
Cc1ccc(-n2nnnc2SCC(=O)Nc2ccc3c(c2)OCCO3)cc1C	?	3%	-6%	-6%[46.1 µM]	-11	14%
O=C1c2ccc([N+](=O)[O-])cc2C(=O)N1c1c[nH]c(=O)[nH]c1=O	-2%	nt	nt	15%	nt	2%
COc1cc(/C=N/NC(=O)c2cccc(NC(=O)c3ccccc3Cl)c2)ccc1O	13µM*	nt	nt	-11%	nt	-1%
Cc1nc(NC(=O)CSc2ccccc2N)sc1C	22µM*	5%	-19%	-5%[46.1 µM]	4	20%[38.3 µM]
Nc1cc(-c2ccc(OC(F)(F)F)cc2)nn1-c1ccc(Cl)c(Cl)c1	1%	nt	nt	56%	nt	nt
CCN1C(=O)[C@H]2[C@H]3[C@H](O)[C@H](O)C/C(=N/OCC[C@H]4C=C[C@H](OC(C)=O)[C@@H](COC(C)=O)O4)[C@@H]3CC[C@@H]2C1=O	-3%[13.5 µM]	nt	nt	nt	nt	nt
c1ccc(CSc2ncnc3c2cnn3-c2ccccc2)cc1	?	1%	25µM*	4%	nt	1%
COc1ccccc1C(=O)CSc1n[nH]c(N)n1	11µM*	-3%	-23%	1%[46.1 µM]	-1	-10%[38.3 µM]
CCOC(=O)/C=C/C(=O)Nc1ccc(S(=O)(=O)Nc2c(C)cc(C)cc2C)cc1	13µM*	-1%	-5%	-1%	nt	16%
CCc1ccccc1N(CC)C(=O)CCc1nc(-c2ccc(C)cc2)no1	1%	-11%	25µM*	?	9	-10%[38.3 µM]
CN(C)c1ccc(NC(=O)c2cccc(C(=O)Nc3ccc(N(C)C)cc3)n2)cc1	8.9µM*	-2%	-17%	-7%	nt	19%
CC(C)n1nc(C(=O)OCC(=O)N2CC(=O)Nc3ccccc32)c2ccccc2c1=O	2%	nt	nt	7%	nt	-3%
Cc1ccc(O)c(C(=O)c2cnn(-c3ccccc3)c2)c1	-5%	0%	3.5µM*	-22%[46.1 µM]	3	14%[38.3 µM]
CCOCCCn1cnc2c([nH]c3cc(OC)ccc32)c1=O	-6%	-6%	-4%	-2%[46.1 µM]	3	-4%[38.3 µM]
N[C@H]1[C@@H](C(=O)O)[C@H]2C=C[C@H]1C2	0.5µM*	2%[11.4 µM]	2%	nt	nt	-1%
O=C(OCCN1C(=O)c2ccccc2C1=O)c1cc2ccccc2o1	2%	-7%	-18%	-10%[46.1 µM]	-1	-2%[38.3 µM]
C#CCOCCOCCOCCNc1nc(N2CCN(C(=O)[C@H](Cc3ccc(O)cc3)n3cc([C@@H](N)CC(C)C)nn3)CC2)nc(N2CCN(C(=O)[C@H](Cc3ccc(O)cc3)n3cc([C@@H](N)CC(C)C)nn3)CC2)n1	16µM*	nt	nt	-9%	nt	16%
O=C(c1cc2cc([N+](=O)[O-])ccc2s1)N1CCCCC1	14µM*	nt	nt	2%	nt	-5%
Cc1cccn2c(=O)c(C=O)c(N3CC(C)OC(C)C3)nc12 (stereo unspecified)	-2%	nt	nt	-1%	nt	1%
C/C(=N\NC(=O)c1cccc(N/N=C(\C)c2cc(O)ccc2O)c1)c1cc(O)ccc1O	7.9µM*	nt	nt	-23%	nt	13%
CC(=O)c1cc(NC(=O)c2ccc(C)cc2)c(=O)oc1/C=C/N(C)C	?	-2%	-9%	?	24	20%
SMILES	ALDH1A1 block	12-hLO inh	HPGD inh	NPSR antag	IMPase cell inh	IMPase Li inh
CC(=O)c1cccc(CN2CCCC(C(=O)c3ccc4c(c3)OCO4)C2)c1 (stereo unspecified)	28µM*	nt	nt	9%	nt	43%
O=C(c1cnc2nc3ccccc3n2c1)c1cc(F)ccc1O	4.5µM*	nt	nt	14%	nt	-5%
CCOC(=O)c1c(N)sc(C(=O)N2CCCCCC2)c1C	?	-6%	nt	-5%[46.1 µM]	4	nt
COC(=O)[C@@]1(Cc2ccc(F)cc2)[C@H]2c3cc(C(=O)N(C)C)n(CCc4ccc(OC)c(Br)c4)c3C[C@H]2CN1C(=O)c1ccccc1	-8%	0%	-2%	-52%	nt	18%
CCCCOC(=O)c1ccc(NC(=S)NC(=O)c2c(Cl)cnn2CC)cc1	3.5µM*	-3%	-19%	-21%[46.1 µM]	0	22%[38.3 µM]
NN1C(=O)/C(=C\c2ccco2)SC1=S	1.3µM*	nt	nt	1%	nt	nt
CC(=O)Nc1ccc(S(=O)(=O)N2CCN(C(=O)N3CCOCC3)CC2)cc1	3%	0%	-10%	-12%[46.1 µM]	4	29%[38.3 µM]
Cc1ccc(Cn2nc(C)c3cc(C(=O)OCC(N)=O)sc32)cc1	9%	1%	-8%	-6%[46.1 µM]	4	15%[38.3 µM]

Compound activity from PubChem BioAssay.
